# Screen size: about 120,000 compounds; about 5,300 (4.4%) were called active. Entries that show only a call come without a potency. Roughly 22% stayed inconclusive and do not appear here. The call rests on the fitted dose curve; in most records, active means well fitted inhibition curve with a large enough effect; inconclusive means small, poorly fitted or top-dose-only effect; inactive means no such curve, though single readings can be large or run the other way. For the sample, actives were picked, then their nearest neighbours and some compounds at random.
# Experiment: qHTS Primary assay for Inhibitors of Plasmodium falciparum Dd2 growth in vitro; further: nearly all actives have a fitted effect of over 65% in size
# Conditions: P. falciparum Dd2 growth, SYBR Green, 72 h; series mostly up to 28.9 µM
# Summary of the method: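 Readout: SYBR Green fluorescence, 485 nm excitation, 535 nm emission, after ~16 h lysis at 37C. Before that, Dd2-infected red cells (2.5% hematocrit) grew 72 h with compound, 29 uM top final concentration.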
# Potency means the concentration at half of the fitted maximal effect.
SMILES,Potency,outcome
Cc1cccc(-n2ccnc2SCC(=O)Nc2cc(C(F)(F)F)ccc2Cl)c1,3.55 µM (active),
CSc1nc(-c2ccc(F)cc2)nc2c1Cc1c(CO)cnc(C)c1O2,inactive,
COCC1CN(C(C)=O)CC12CCN(C(=O)NCc1cccc(OC)c1)CC2 (stereo unspecified),inactive,
COc1ccc(CC(=O)N2CCC(Cc3nc(-c4ccccc4)no3)CC2)cc1OC,inactive,
O=C(NCc1cc(F)cc(F)c1)c1noc(-c2ccc3c(c2)OCO3)n1,inactive,
COc1ccc2nc(C[C@@H]3C[C@@H](C(C)C)[C@H](CNC(=O)CC(C)(C)CC(=O)O)C=C3C)[nH]c2c1,inactive,
Cc1sc2cc(C(=O)N(C)C)[nH]c2c1CN1CCCCC1,inactive,
CCS(=O)(=O)N1CCC2(CC1)CC(N1CCN(C(C)C)CC1)CCO2 (stereo unspecified),inactive,
Cc1ccc(CNC(=O)c2ccc(OC3CCN(S(C)(=O)=O)CC3)c(Cl)c2)s1,inactive,
COC(=O)[C@@H]1Cc2c([nH]c3ccccc23)[C@H]2C[C@@H](NCCN3CCOCC3)C[C@@H](c3ccccc3F)N21,inactive,
Cc1ccc(-n2c(C3CCN(C(=O)c4ccccc4C(F)(F)F)CC3)n[nH]c2=O)cc1,inactive,
Cc1ccc(Cn2c(=O)n(CCCC(=O)NCc3ccccc3Cl)c(=O)c3ccccc32)cc1,inactive,
NCc1ccc(-c2cncnc2)cc1,inactive,
Cc1occc1C(=O)NC1CCc2nn(CC3CC3)c(=O)n2CC1 (stereo unspecified),inactive,
O=C(c1ccc(C(F)(F)F)cc1)N1CCC([C@@H]2CNC[C@H]2CO)CC1,inactive,
COc1cc(OC)c(NC(=O)Cn2ccn3nc(-c4ccccc4)c(CO)c3c2=O)cc1Cl,inactive,
COc1ccc(-c2nc(C3CC3)nc3c2CCN(C(=O)c2ccc(C(F)(F)F)cc2)CC3)cc1,5.01 µM (active),
COCCNC(=O)CC[C@]12CC[C@](C)(O)C[C@H]1C(C)(C)C[C@@H]2NC(=O)c1ccc(C(F)(F)F)cc1,inactive,
CCn1cc(S(=O)(=O)N2CCC3(CC2)CN(Cc2ccc(OC)cc2)C3=O)cn1,inactive,
COC(=O)c1cccc(NC(=O)N2CCC3(CCC(=O)N(Cc4ccccc4)CC3)CC2)c1,inactive,
COCCN1CCCCCC(O)c2cc(C(=O)Nc3cccc(OC)c3)ccc21 (stereo unspecified),inactive,
CC1Oc2ccc(NC(=O)c3ccc([N+](=O)[O-])cc3)cc2CN(Cc2ccccc2)C1=O (stereo unspecified),inactive,
COc1ccc(Cl)cc1NC(=O)c1sc2nc3c(cc2c1N)CN(C)CC3,inactive,

SMILES,Potency,outcome
COC1C(=O)N(c2cccc(F)c2)C12CCN(C(=O)NCc1ccc(C)cc1)CC2 (stereo unspecified),inactive,
COCC1CN(C(C)=O)CC12CCN(Cc1cccc(C#N)c1)CC2 (stereo unspecified),inactive,
COc1ccc(Nc2ncc3c(n2)CCN(C(=O)OC(C)(C)C)C3)cc1,5.62 µM (active),
O=C(Cc1ccsc1)N1CCC(Oc2ccccc2)C1 (stereo unspecified),inactive,
Cc1cccc(N2CCN(C(=O)c3cc4n(n3)CC(c3ccc(Cl)cc3)OC4)CC2)c1 (stereo unspecified),inactive,
O=C(N[C@@H]1C[C@H](Cn2cc(CN3CCS(=O)(=O)CC3)nn2)[C@@H](O)[C@H]1O)c1cnccn1,inactive,
Cn1c(=O)n(C)c2cc(NS(=O)(=O)c3ccc(F)cc3)ccc21,inactive,
CCCNC(=O)C(NC(=O)c1ccc(OC)cc1)C1CCN(C(=O)c2ccc3c(c2)OCO3)CC1 (stereo unspecified),inactive,
O=C([C@@H]1CCCN1C1CCNCC1)N1CCN(Cc2cccnc2)CC1,inactive,
COCc1nncn1C1CCN(C(=O)c2ccccc2OC(F)(F)F)CC1,10 µM (active),
Cc1cccc(C)c1NC(=O)N1CCC(OC2CCN(S(C)(=O)=O)CC2)CC1,inactive,
CN(CC1CCOC1)C(=O)c1ccc(F)cc1F (stereo unspecified),,inactive [at 5.79 µM]
O=C(c1cn2ccsc2n1)N1CCn2nc(C(O)c3ccccc3)cc2C1 (stereo unspecified),inactive,
Cc1nc(C(=O)N2CC[C@H](NC(=O)c3snnc3C)C[C@H]2C(=O)N[C@H](CC(C)C)C(N)=O)cs1,inactive,
COC1CCN(CC2CCCCCN2C(=O)NCc2ccc(F)cc2)CC1 (stereo unspecified),inactive,
CCOc1ccc(CCNc2nc(-c3ccccc3)no2)cc1,inactive,
CCn1cc(CN2CCC(N3CC(OCC4CC4)C34CCCCC4)CC2)cn1 (stereo unspecified),1.41 µM (active),
CCOc1ccccc1CNC(=O)C1CCCN(S(=O)(=O)c2ccc3c(ccn3C)c2)C1 (stereo unspecified),inactive,
Cc1ccccc1CCNC(=O)C1CCN(c2nc3ccccc3nc2C(F)(F)F)CC1,inactive,
COCCNC(=O)c1ccc(OC2CCN(C/C=C/c3ccco3)CC2)c(Cl)c1,inactive,
COC(=O)c1ccc(NC(=O)CCc2c(C)nc3c(c(C)nn3-c3ccc(C)cc3)c2C)cc1,6.31 µM (active),
COCCNC(=O)C1c2ccccc2C(=O)N(C2CCCC2)C12CCCCC2 (stereo unspecified),inactive,
COCCn1cc(CN2CCN(c3ccccc3F)CC2)ccc1=O,inactive,

SMILES,Potency,outcome
N#CCCN1CCN(C(=O)c2cn3ccnc(-c4ccccc4)c3n2)CC1,inactive,
COc1ccc(Cn2ccnc2SCC(=O)Nc2ccc3c(c2)OCO3)cc1,inactive,
Cc1ccc(-c2nc(C(=O)N3CCN(c4ccccn4)CC3)no2)cc1,inactive,
CCCCNC(=O)C1CCN(C(=O)c2nnn3c2COC(c2ccc(C)cc2)C3)CC1 (stereo unspecified),inactive,
CCOC(=O)c1c(C)[nH]c(C)c1S(=O)(=O)N1CCC(C(=O)Nc2ccc(C)c(Cl)c2)CC1,inactive,
O=C(N[C@@H]1CN[C@H](CO)C1)c1ccncc1,inactive,
Cc1cc(C)cc(NC(=O)Cn2nc3n(c2=O)CCCC3)c1,inactive,
c1ccc(CN2CCNc3cc(NCc4cccnc4)ncc3C2)cc1,inactive,
COc1ccc(CCC(=O)NCc2ccc3c(c2)CCN3C(=O)c2ccc(F)cc2)cc1,4.47 µM (active),
O=C1[C@H]2CN(Cc3ccccc3F)C[C@H]2C(=O)N1CCN1CCc2ccccc2C1,5.01 µM (active),
CC(=O)c1ccc(NC(=O)C2CCN(S(=O)(=O)c3c(C)noc3/C=C/c3ccc(C)cc3)CC2)cc1,inactive,
COc1cc2c(=O)c(S(=O)(=O)c3ccc(C(C)C)cc3)cn(Cc3ccccc3C)c2cc1OC,8.91 µM (active),
COc1ccc(CNC(=O)N2CCCCC2c2noc(COCC3CC3)n2)cc1 (stereo unspecified),inactive,
O=C1CC(NCc2ccoc2)CN1CCc1cccc(Cl)c1 (stereo unspecified),10 µM (active),
Cc1ccsc1-c1[nH]nc2ncc(-c3ccccc3O)nc12,inactive,
CCOC(=O)c1[nH]c(C)c(CCC(=O)N2CCN(c3ccccc3)CC2)c1C,3.98 µM (active),
COc1ccc(CCNc2nc(-c3ccc(F)cc3)cc(C(F)(F)F)n2)cc1OC,inactive,
c1ncc(CN2CCn3c(nnc3C3CCCNC3)C2)s1 (stereo unspecified),inactive,
CCOCCN1C(=O)COC[C@@H]1[C@H](O)c1ccc(NC(=O)c2cnccn2)cc1,inactive,
O=C1NCCCCCN(C(=O)NCCc2ccccc2)[C@H]2CCC[C@@H]12,inactive,
COc1ccc(-c2nc3c(c(SCC(=O)Nc4ccc(C(=O)O)cc4)n2)Cc2ccccc2O3)cc1,inactive,
CN1c2cc(C(=O)N3CCC(C(N)=O)CC3)ccc2C(=O)N2CCCCC21 (stereo unspecified),inactive,
Cc1ccc(C(=O)N2CCc3cc(CNC(=O)c4ccc(Br)cc4)ccc32)cc1,inactive,

SMILES,Potency,outcome
Cc1ccc(N2CCN(C(=O)c3ccc4c(c3)N(C)C3CCCCCN3C4=O)CC2)cc1 (stereo unspecified),inactive,
CCOC(=O)N1CCc2c(sc(NCc3cccc(F)c3)c2C(=O)Nc2ccccc2OCC)C1,4.47 µM (active),
Cc1cccc(NC(=O)CSc2nc(-c3ccco3)cc(C(F)(F)F)n2)c1C,inactive,
O=C(CC1CCCC1)N1CCOc2ccc(CN3CCc4ccccc4C3)cc2C1,5.01 µM (active),
Cc1cccc(-c2nc3cnccn3c2NCCC(=O)N2CCCCCC2)c1,inactive,
Cc1nc(N)nc(C)c1CC(=O)N1CCC2(CC1)OCCCC2O (stereo unspecified),inactive,
COCC(=O)Nc1ccc([C@@H](O)[C@H]2COCC(=O)N2Cc2ccc(C(F)(F)F)cc2)cc1,12.6 µM (active),
NS(=O)(=O)c1ccc2nc(NC(=O)COc3ccccc3)sc2c1,inactive,
c1cc(-c2ccsc2)n2nc(C3CCCO3)nc2n1 (stereo unspecified),inactive,
O=c1c2ccccc2n(Cc2cccc(Cl)c2)c(=O)n1Cc1ccccc1,inactive,
COc1ccc(C(=O)N2CCCOCCNC(=O)CC2)c(OC)n1,inactive,
COc1ccc(Nc2ncc(C(=O)Nc3cc(C)ccc3OC)c3ccccc23)cc1,inactive,
CC(=O)N1CCC(NC[C@@H]2C=C(C)[C@H](Cc3nc4ccccc4n3C)C[C@H]2C(C)C)CC1,4.47 µM (active),
C=CCN(C)C(=O)[C@@H](C)C1CC[C@@]2(C)Cc3sc(Nc4c(Cl)cccc4Cl)nc3[C@@H](C)[C@@H]2[C@H]1O (stereo partly specified),inactive,
Cc1cccc(-c2noc(CCC(=O)N[C@H]3CC[C@H]3NC3CCCC3)n2)c1,inactive,
COc1ccc(CNC(=O)c2ccc3c(c2)N(C)C2CCCCN2C3=O)c(OC)c1 (stereo unspecified),inactive,
COc1ccccc1Nc1cnc2ccc(-c3ccc(OC)c(OC)c3)nn12,1.12 µM (active),
Cc1cccc(C(=O)NCCC2CCN(C(=O)Nc3ccc(F)cc3F)CC2)c1,inactive,
Cc1ccc(CN2CCC(C3CCN(C)CC3)C2)o1 (stereo unspecified),inactive,
COc1ccc(-c2nc(C(C)C)nc3c2CN(C(=O)c2ccc(C(F)(F)F)cc2)CC3)cc1,inactive,
COc1ccc(CCNC(=O)c2noc(-c3ccc(C)cc3)n2)cc1OC,inactive,
O=C(NCc1ccccc1)N1CCN2C(=O)NC[C@H]2C1,inactive,
